Experimental data: PubChem BioAssay AID1159580 (chemical genetic matrix, 2015)
The whole screen tested about 5,500 compounds, of which about 2,000 (36%) were called active. Inconclusive results (about 18%) are left out. No stated cut-off is given here; in the data, active means normalized growth mostly below about 0.91 (no sharp cut-off); inconclusive means no clear call, values can overlap the other calls; inactive means mostly above about 0.92. Some of the results follow.

Experiment: chemical genetic growth profiling, strain panel (AID 1159580);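 further: tested at 20 µM; growth read once vehicle control cultures reached saturation at 30 °C; 1 = growth at the plate median or of vehicle wells; lower values mean less growth of the strain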
Settings: S. cerevisiae deletion strains, growth OD

Measured: normalized growth

CC[C@@H]1C=C/C=C/C[C@H](C)[C@@H](O)[C@](C)(O)C(=O)[C@H](C)[C@@H](O)[C@H](C)C(=O)[C@H](C)[C@@H](O)[C@H](C)/C=C/C(=O)O[C@H]2[C@@H](C)[C@@H](CC1)O[C@@]1(CC[C@@H](C)[C@@H](C[C@H](C)O)O1)[C@@H]2C
active: locus YLR262C, strain YPT6 (second series), hits give low values 0.852 | locus YMR205C, strain PFK2, hits give low values 0.815 | locus YPL106C, strain sse1, hits give low values 0.807
inactive: locus YAL021C, strain ccr4, hits give low values 0.977 | locus YAL026C, strain drs2, hits give low values 1.01 | locus YAL030W, strain snc1, hits give low values 1 | locus YBL061C, strain skt5, hits give low values 1 | locus YBR009C, strain hhf1, hits give low values 0.985 | locus YBR023C, strain chs3, hits give low values 1 | locus YBR171W, strain sec66, hits give low values 1.01 | locus YBR231C, strain swc5, hits give low values 1 | locus YBR279W, strain paf1, hits give low values 0.982 | locus YCL011C, strain gbp2, hits give low values 1.02 | locus YCL016C, strain dcc1, hits give low values 1.02 | locus YCL061C, strain MRC1, hits give low values 1.01 | locus YCL069W, strain vba3, hits give low values 1.01 | locus YCR088W, strain abp1, hits give low values 1.02 | locus YDL005C, strain med2, hits give low values 1 | locus YDL040C, strain nat1, hits give low values 1.01 | locus YDR001C, strain nth1, hits give low values 1.01 | locus YDR069C, strain doa4, hits give low values 0.997 | locus YDR137W, strain rgp1, hits give low values 0.899 | locus YDR159W, strain sac3, hits give low values 0.953 | locus YDR195W, strain ref2 0.999 | locus YDR297W, strain sur2, hits give low values 1.01 | locus YDR334W, strain swr1, hits give low values 1.02 | locus YDR335W, strain msn5, hits give low values 1.01 | locus YDR392W, strain spt3, hits give low values 0.958 | locus YEL003W, strain gim4, hits give low values 1.01 | locus YEL037C, strain rad23, hits give low values 1.02 | locus YEL061C, strain CIN8 (second series), hits give low values 1.01 | locus YER015W, strain faa2, hits give low values 0.997 | locus YER016W, strain bim1, hits give low values 1.01 | locus YER111C, strain swi4, hits give low values 1.01 | locus YER155C, strain BEM2 (second series), hits give low values 1.03 | locus YFR010W, strain ubp6, hits give low values 1 | locus YGL167C, strain pmr1, hits give low values 1.01 | locus YGL173C, strain kem1, hits give low values 0.996 | locus YGL227W, strain vid30, hits give low values 1.01 | locus YGL240W, strain doc1, hits give low values 1.01 | locus YGL253W, strain hxk2, hits give low values 0.927 | locus YHR013C, strain ard1, hits give low values 0.967 | locus YHR027C, strain rpn1, hits give low values 1 | locus YHR142W, strain chs7, hits give low values 1.03 | locus YJL092W, strain hpr5, hits give low values 1.01 | locus YJL095W, strain BCK1 (second series), hits give low values 1.02 | locus YJL115W, strain asf1, hits give low values 1.01 | locus YJL129C, strain trk1, hits give low values 0.967 | locus YJL154C, strain vps35, hits give low values 1.01 | locus YJL164C, strain tpk1, hits give low values 0.987 | locus YJL166W, strain qcr8, hits give low values 1.01 | locus YJL187C, strain SWE1, hits give low values 1.01 | locus YKL160W, strain elf1, hits give low values 0.997 | locus YKR026C, strain gcn3, hits give low values 0.99 | locus YKR091W, strain srl3, hits give low values 1.01 | locus YLL001W, strain dnm1, hits give low values 0.984 | locus YLL026W, hits give low values 1.01 | locus YLL041C, strain sdh2, hits give low values 1.01 | locus YLR027C, strain aat2, hits give low values 0.995 | locus YLR221C, strain rsa3, hits give low values 1.02 | locus YLR258W, strain gsy2, hits give low values 0.997 | locus YLR320W, strain mms22, hits give low values 0.984 | locus YLR342W, strain FKS1, hits give low values 1 | locus YLR357W, strain rsc2, hits give low values 1.03 | locus YLR370C, strain arc18, hits give low values 0.994 | locus YLR384C, strain iki3, hits give low values 0.999 | locus YML120C, strain ndi1, hits give low values 0.995 | locus YMR058W, strain fet3, hits give low values 1.02 | locus YMR125W, strain sto1, hits give low values 1.04 | locus YMR129W, hits give low values 0.999 | locus YMR231W, strain pep5, hits give low values 1 | locus YNL071W, strain lat1, hits give low values 1.01 | locus YNL209W, strain ssb2, hits give low values 0.997 | locus YNL248C, strain rpa49, hits give low values 1.01 | locus YNL322C, strain KRE1 (second series), hits give low values 1.02 | locus YNR049C, strain mso1, hits give low values 1.02 | locus YOR001W, strain rrp6, hits give low values 0.999 | locus YOR070C, strain gyp1, hits give low values 1 | locus YOR080W, strain dia2, hits give low values 1.01 | locus YOR083W, strain WHI5, hits give low values 1 | locus YOR106W, strain vam3, hits give low values 0.99 | locus YOR265W, strain rbl2, hits give low values 1 | locus YOR270C, strain vph1, hits give low values 0.914 | locus YOR290C, strain snf2, hits give low values 0.966 | locus YPL051W, strain arl3, hits give low values 1.01 | locus YPL078C, strain atp4, hits give low values 1.02 | locus YPL240C, strain hsp82, hits give low values 0.989

CC[C@@H]1C=C/C=C/C[C@H](C)[C@@H](O)[C@](C)(O)C(=O)[C@H](C)[C@@H](O)[C@H](C)C(=O)[C@H](C)[C@@H](O)[C@H](C)/C=C/C(=O)O[C@H]2[C@@H](C)[C@@H](CC1)O[C@@]1(CC[C@@H](C)[C@@H](CC(C)O)O1)[C@@H]2C (stereo partly specified)
inactive: locus YAL040C, strain CLN3, hits give low values 0.989 | locus YCL061C, strain MRC1 (second series), hits give low values 1.01 | locus YDR150W, strain NUM1, hits give low values 1 | locus YDR363W, strain ESC2, hits give low values 0.961 | locus YER002W, strain NOP16, hits give low values 0.945 | locus YJR075W, strain HOC1, hits give low values 0.973 | locus YMR263W, strain SAP30, hits give low values 1.02 | locus YNL128W, strain TEP1, hits give low values 0.96 | locus YNL175C, strain NOP13, hits give low values 0.969 | locus YNL197C, strain WHI3, hits give low values 0.99 | locus YNL224C, strain SQS1, hits give low values 0.993 | locus YOR083W, strain WHI5 (second series), hits give low values 0.971 | locus YPL055C, strain LGE1, hits give low values 0.936
active: locus YMR307W, strain GAS1, hits give low values 0.911
